# The source made the active and inactive calls.
# Legend:
# [1] = test system: Plasmodium falciparum Sir2 (PF13_0152, Sir2A); assay: pfSir2 binders on small-molecule microarrays, primary screen, biochemical, small-molecule microarray, 635 nm fluorescence (AID 1098); settings: small-molecule microarray binding, fluorescence 635 nm; higher = more signal;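 also: score merges spot fluorescence intensity with its signal-to-noise ratio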
# [2] = small-molecule microarray binders of probe aDKK1, primary screen, biochemical, biotinylated probe, 635/667 nm fluorescence (AID 1099); settings: higher = more signal;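 also: score merges 667nm spot fluorescence with signal to noise across triplicate slides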
# [3] = small-molecule microarray binders of probe aCHRDL2, primary screen, biochemical, biotinylated probe, 635/667 nm fluorescence (AID 1100); settings: higher = more signal
# [4] = splicing luciferase reporter signal modulators, primary screen, spliceosome inhibition project, cell-based, HEK293, splice +/- reporter (AID 1101); settings: luminescence, 24 h, higher = more signal, called active from +8 up or from −8 down;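 also: HEK293 cells carrying a splicing-competent luciferase reporter gene; test concentration not given here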
# [5] = molecular target: Fibroblast growth factor 10 (Homo sapiens) (UniProt O15520); assay: FGF10 binders on small-molecule microarrays, primary screen, biochemical, small-molecule microarray, 635 nm fluorescence (AID 1102); settings: FGF10 binding, fluorescence 635 nm, higher = more signal
# Sequence of Fibroblast growth factor 10 (Homo sapiens) (O15520 whole entry, looked up): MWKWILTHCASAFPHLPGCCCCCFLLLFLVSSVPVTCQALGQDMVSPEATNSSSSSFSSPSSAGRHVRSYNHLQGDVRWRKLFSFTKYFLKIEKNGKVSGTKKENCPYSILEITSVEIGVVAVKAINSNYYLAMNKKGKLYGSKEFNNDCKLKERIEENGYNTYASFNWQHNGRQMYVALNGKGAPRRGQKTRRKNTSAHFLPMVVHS
# [6] = test system: glycogen synthase kinase-3 (GSK3A per assay name; protocol says GSK3B); assay: GSK3 binders on small-molecule microarrays, primary screen, biochemical, small-molecule microarray, 635 nm fluorescence, GSK3A (AID 1103); settings: small-molecule microarray binding, fluorescence 635 nm; higher = more signal; also: the record names both GSK3A and GSK3B
# [7] = molecular target: Epidermal growth factor receptor (Homo sapiens) (UniProt P00533); assay: EGFR binders on small-molecule microarrays, primary screen, biochemical, small-molecule microarray, 635 nm fluorescence (AID 1104); settings: EGFR binding, higher = more signal;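 also: score merges 667 nm emission intensity with spot signal to noise over triplicate slides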
# Sequence of Epidermal growth factor receptor (Homo sapiens) (P00533 whole entry, looked up): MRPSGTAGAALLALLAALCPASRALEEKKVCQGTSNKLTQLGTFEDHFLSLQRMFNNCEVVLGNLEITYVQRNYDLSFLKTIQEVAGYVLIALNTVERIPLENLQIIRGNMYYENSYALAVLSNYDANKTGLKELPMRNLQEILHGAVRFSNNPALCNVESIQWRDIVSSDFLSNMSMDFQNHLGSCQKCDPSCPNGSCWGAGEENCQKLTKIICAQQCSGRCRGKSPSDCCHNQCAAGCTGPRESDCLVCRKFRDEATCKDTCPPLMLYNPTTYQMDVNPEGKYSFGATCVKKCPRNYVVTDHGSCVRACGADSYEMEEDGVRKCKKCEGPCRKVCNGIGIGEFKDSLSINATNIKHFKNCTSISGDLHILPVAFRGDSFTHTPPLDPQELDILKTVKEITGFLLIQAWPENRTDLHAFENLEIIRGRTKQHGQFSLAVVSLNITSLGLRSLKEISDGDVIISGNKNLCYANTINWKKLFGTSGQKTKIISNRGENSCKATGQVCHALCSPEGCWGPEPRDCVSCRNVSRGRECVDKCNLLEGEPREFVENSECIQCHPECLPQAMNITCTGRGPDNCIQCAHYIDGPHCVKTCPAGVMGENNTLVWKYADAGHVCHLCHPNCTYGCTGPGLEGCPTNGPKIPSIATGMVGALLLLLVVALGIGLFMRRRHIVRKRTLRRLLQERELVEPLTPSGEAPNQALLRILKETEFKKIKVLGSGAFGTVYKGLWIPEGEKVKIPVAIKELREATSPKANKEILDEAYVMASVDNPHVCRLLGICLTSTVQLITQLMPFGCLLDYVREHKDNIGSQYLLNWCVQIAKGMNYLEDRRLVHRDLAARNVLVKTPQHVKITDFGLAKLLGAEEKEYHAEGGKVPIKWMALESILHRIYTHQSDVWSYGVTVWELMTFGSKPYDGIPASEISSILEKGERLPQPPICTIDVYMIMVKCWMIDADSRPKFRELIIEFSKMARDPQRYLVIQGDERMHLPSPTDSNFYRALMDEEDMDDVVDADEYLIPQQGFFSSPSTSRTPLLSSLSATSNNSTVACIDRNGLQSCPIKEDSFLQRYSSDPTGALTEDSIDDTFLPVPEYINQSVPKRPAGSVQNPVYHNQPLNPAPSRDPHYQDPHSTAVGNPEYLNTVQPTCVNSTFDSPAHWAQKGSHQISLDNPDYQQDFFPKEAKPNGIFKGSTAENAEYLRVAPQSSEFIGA
# [8] = molecular target: Follistatin-related protein 3 (Homo sapiens) (UniProt O95633); assay: FSTL3 binders on small-molecule microarrays, primary screen, biochemical, small-molecule microarray, 635 nm fluorescence (AID 1105); settings: FSTL3 binding, higher = more signal;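 also: score merges emission near 667 nm and signal to noise per printed spot across three slides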
# Sequence of Follistatin-related protein 3 (Homo sapiens) (O95633 whole entry, looked up): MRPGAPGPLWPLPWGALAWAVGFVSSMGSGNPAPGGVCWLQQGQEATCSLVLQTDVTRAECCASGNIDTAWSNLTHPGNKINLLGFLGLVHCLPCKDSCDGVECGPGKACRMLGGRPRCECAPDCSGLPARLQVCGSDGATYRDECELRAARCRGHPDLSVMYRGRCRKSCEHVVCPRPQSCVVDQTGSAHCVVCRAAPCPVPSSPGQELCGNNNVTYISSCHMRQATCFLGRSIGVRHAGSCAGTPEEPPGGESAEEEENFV
# [9] = molecular target: Dickkopf-related protein 1 (Homo sapiens) (UniProt O94907); assay: DKK1 binders on small-molecule microarrays, primary screen, biochemical, small-molecule microarray, 635 nm fluorescence scan (AID 1106); settings: DKK1 binding, higher = more signal;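 also: score merges emission near 667 nm with signal to noise over three replicate slides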
# Sequence of Dickkopf-related protein 1 (Homo sapiens) (O94907 whole entry, looked up): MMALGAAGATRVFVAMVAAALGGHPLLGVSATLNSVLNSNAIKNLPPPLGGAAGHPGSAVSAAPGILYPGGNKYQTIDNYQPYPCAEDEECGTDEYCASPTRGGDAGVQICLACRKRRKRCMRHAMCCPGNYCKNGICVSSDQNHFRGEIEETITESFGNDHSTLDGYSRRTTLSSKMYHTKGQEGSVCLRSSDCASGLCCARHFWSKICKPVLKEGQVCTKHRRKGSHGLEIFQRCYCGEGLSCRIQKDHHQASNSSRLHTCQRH
# [10] = test system: Inhibin beta A chain (activin A); assay: INHBA (activin A) binders on microarrays, primary screen, biochemical, small-molecule microarray, 635 nm fluorescence scan (AID 1107); settings: small-molecule microarray binding, higher = more signal;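 also: mouse activin A protein probed at 4.33 µg/mL on printed slides; score merges bound-protein fluorescence near 667 nm with spot signal-to-noise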
# [11] = test system: Human papillomavirus type 1a protein E7 (residues 44-93); assay: HPV1a E7 fragment binders on microarrays, primary screen, biochemical, small-molecule microarray, residues 44-93, 635 nm fluorescence (AID 1108); settings: small-molecule microarray binding, fluorescence 635 nm; higher = more signal;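 also: E7 fragment applied at 1 µg/mL in TBST for 1 h at 4 C; score combines spot fluorescence with its signal to noise ratio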
# [12] = modulators of HCV replicon luciferase signal, primary screen, HCV replication inhibitor project, Huh7 cells, luciferase reporter (AID 1109); settings: 48 h, higher = more signal;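 also: huh7 hepatoma cells harbouring a luciferase neomycin HCV replicon reporter; luciferase luminescence as measure of HCV replicon replication; test concentration not given here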
# [13] = molecular target: Left-right determination factor 2 (Homo sapiens) (UniProt O00292); assay: LEFTY2 binders on small-molecule microarrays, primary screen, biochemical, small-molecule microarray, 635 nm fluorescence scan (AID 1110); settings: LEFTY2 binding, higher = more signal
# Sequence of Left-right determination factor 2 (Homo sapiens) (O00292 whole entry, looked up): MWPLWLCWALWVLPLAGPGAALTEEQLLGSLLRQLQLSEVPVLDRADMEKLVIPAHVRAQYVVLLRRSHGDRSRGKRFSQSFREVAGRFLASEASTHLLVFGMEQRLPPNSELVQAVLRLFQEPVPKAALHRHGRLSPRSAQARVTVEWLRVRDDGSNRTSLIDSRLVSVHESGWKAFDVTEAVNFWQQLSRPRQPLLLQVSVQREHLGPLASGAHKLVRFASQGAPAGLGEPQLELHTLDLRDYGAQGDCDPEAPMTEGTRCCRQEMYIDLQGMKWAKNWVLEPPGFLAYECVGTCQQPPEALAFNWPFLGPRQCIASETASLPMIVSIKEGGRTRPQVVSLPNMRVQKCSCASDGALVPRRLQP
# [14] = molecular target: Calmodulin-1 (Homo sapiens) (UniProt P0DP23); assay: CALM1 binders on microarrays, EGTA buffer, profiling panel, biochemical, small-molecule microarray, Cy5-labelled CALM1 (AID 1111); settings: Cy5-CALM1 binding fluorescence, higher = more signal;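 also: labelled calmodulin applied in Tris saline Tween buffer holding calcium plus EGTA and DTT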
# [15] = molecular target: Calmodulin-1 (Homo sapiens) (UniProt P0DP23); assay: calcium-bound CALM1 binders on microarrays, profiling panel, artefact control for SMM control-protein annotation, biochemical, small-molecule microarray, Cy5-labelled CALM1, plus calcium (AID 1112); settings: Cy5-CALM1 binding fluorescence, higher = more signal;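 also: score merges spot fluorescence with signal to noise from triplicate slides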
# [16] = small-molecule microarray binders of probe aWnt5a, primary screen, biochemical, biotinylated probe, 635/667 nm fluorescence (AID 1113); settings: higher = more signal;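 also: score merges 667 nm fluorescence intensity with signal-to-noise per printed feature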
# [17] = small-molecule microarray binders of probe aShh, primary screen, biochemical, biotinylated probe, 635/667 nm fluorescence (AID 1114); settings: higher = more signal;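 also: probe is biotin-labelled aShh protein from a stem cell growth factor screen; measures binding of labelled protein to compounds printed on the slide; score merges feature fluorescence at 667 nm with signal-to-noise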
# [18] = small-molecule microarray binders of probe aNog, primary screen, biochemical, biotinylated probe, 635/667 nm fluorescence (AID 1115); settings: higher = more signal;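 also: probe is biotinylated aNog protein used at 0.15 µg/mL for 1 h at 4 C; z-score combines 667 nm fluorescence of each spot with its signal to noise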
# [19] = molecular target: Torsin-1A-interacting protein 1 (Homo sapiens) (UniProt Q5JTV8); assay: LAP1 binders from COS7 cell lysate, primary screen, small-molecule microarray, 635/667 nm fluorescence (AID 1116); settings: COS7-hLAP1 lysate binding, 635 nm fluorescence, higher = more signal
# Sequence of Torsin-1A-interacting protein 1 (Homo sapiens) (Q5JTV8 whole entry, looked up): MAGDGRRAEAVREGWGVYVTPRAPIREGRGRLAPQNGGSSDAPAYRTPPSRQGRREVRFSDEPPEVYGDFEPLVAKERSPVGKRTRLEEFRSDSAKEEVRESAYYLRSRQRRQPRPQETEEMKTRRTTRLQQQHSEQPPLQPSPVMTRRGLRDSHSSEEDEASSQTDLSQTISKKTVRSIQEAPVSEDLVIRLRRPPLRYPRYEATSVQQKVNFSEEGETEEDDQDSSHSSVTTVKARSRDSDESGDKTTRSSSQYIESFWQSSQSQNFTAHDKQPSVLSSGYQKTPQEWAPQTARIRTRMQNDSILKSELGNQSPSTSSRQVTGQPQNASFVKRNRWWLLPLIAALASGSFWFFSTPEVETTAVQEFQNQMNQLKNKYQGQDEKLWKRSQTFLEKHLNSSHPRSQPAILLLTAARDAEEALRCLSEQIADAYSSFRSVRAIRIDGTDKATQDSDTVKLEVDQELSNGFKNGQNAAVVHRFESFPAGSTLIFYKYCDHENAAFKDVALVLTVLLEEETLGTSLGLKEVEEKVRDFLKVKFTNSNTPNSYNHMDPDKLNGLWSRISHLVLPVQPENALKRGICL
# [20] = molecular target: Alpha-bungarotoxin (Bungarus multicinctus) (UniProt P60615); assay: alpha-bungarotoxin binders on microarray, profiling panel, artefact control for SMM control protein annotation, biochemical, small-molecule microarray, Alexa647 label, 635/667 nm fluorescence (AID 1117); settings: alpha-BTX-A647 binding fluorescence, higher = more signal
# Sequence of Alpha-bungarotoxin (Bungarus multicinctus) (P60615 whole entry, looked up): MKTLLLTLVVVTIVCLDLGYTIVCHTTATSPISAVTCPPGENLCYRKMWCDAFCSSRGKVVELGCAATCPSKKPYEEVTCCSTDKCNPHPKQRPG
Compound,composite z-score [1],composite z-score [2],composite z-score [3],z-score [4],composite z-score [5],composite z-score [6],composite z-score [7],composite z-score [8],composite z-score [9],composite z-score [10],composite z-score [11],z-score [12],composite z-score [13],composite z-score [14],composite z-score [15],composite z-score [16],composite z-score [17],composite z-score [18],composite z-score [19],composite z-score [20]
O=C1C2C=CC(C(O)c3cccs3)N(Nc3ccccc3)C2C(=O)N1c1ccccc1 (stereo not given),0.695,0.742,0.467,-0.145 (inactive),0.0597,-0.828,0.0148,-0.03,0.034,1.42,0.407,-1.09,0.253,0.297,-0.971,0.0135,0.0469,0.371,0.403,0.38
COC(=O)[C@@]1(Cc2ccccc2)[C@H]2c3cc(C(=O)N4CCCC4)n(Cc4ccc(C(F)(F)F)nc4)c3C[C@H]2CN1C(=O)c1ccccc1,1.28,0.568,1.02,-0.434 (inactive),0.881,1.32,0.0424,1.1,-0.269,0.634,1.46,-2.59,-0.208,1.96,0.836,0.288,1.36,1.48,0.658,1.56
CCC(CC)C(O)C1C=CC2C(=O)N(C)C(=O)C2N1N1CCCCC1 (stereo not given),0.669,1.72,0.906,1.58 (inactive),0.91,0.93,0.411,1.43,0.233,0.539,1.43,-0.481,0.692,1.68,-0.263,0.0229,0.0381,1.57,0.103,1.2
CC(=O)n1cc(C(O)C2C=CC3C(=O)N(c4ccccc4)C(=O)C3N2Nc2ccccc2F)c2ccccc21 (stereo not given),1.76,-0.167,0.483,-1.68 (inactive),-0.191,-0.0798,-0.801,-0.638,-1.18,-0.551,1.13,-0.159,-0.747,1.64,-0.494,-0.0566,0.0723,-0.305,0.488,0.403
C=CC[C@]1(C(=O)NCCCOC)N=C(c2ccc(OCCCO)cc2)O[C@H]1c1ccccc1,1.08,0.107,1.05,-0.318 (inactive),-0.418,0.94,-1.69,-0.0778,-1.13,-0.112,1.44,-1.53,-0.916,0.287,-0.484,0.108,-0.0626,0.328,1.03,-0.0901
COC(=O)c1ccc([C@H](NC(=O)c2ccccc2)[C@]2(C)C[C@H]2C2CCCCC2)cc1,0.135,0.343,1.24,0.736 (inactive),0.225,0.0377,-0.133,0.4,-0.532,0.795,1.3,-1.61,-0.254,1.73,1.47,0.0805,0.315,1.68,0.462,1.09
COC(=O)C(CC#Cc1ccc2c(c1)[C@]1(C(=O)N2)[C@H](c2ccc(O)cc2)N2[C@H](c3ccccc3)[C@H](c3ccccc3)OC(=O)[C@H]2[C@@H]1C(=O)N1CCc2cc(OC)c(OC)cc2C1)C(=O)OC,1.38,0.505,0.724,-0.541 (inactive),0.817,1.32,0.708,1.29,1.06,-0.0531,0.85,-0.163,0.737,0.267,-0.521,0.324,0.383,-0.23,1.25,1.55
CC(C)C[C@H]1NC(=O)[C@@]23C(=O)N[C@@H](Cc4ccccc4)C2[C@H](C)[C@@]2(C)O[C@H]2C3/C=C/C/C=C\CNC(=O)[C@@H]2CCCN2C1=O (stereo not given in full),0.903,-0.244,-0.575,0.091 (inactive),0.815,0.47,0.139,0.572,0.668,0.918,0.612,-0.0034,0.459,-0.0621,-0.576,-0.0704,0.111,0.283,0.268,0.288
